Test results taken from PubChem BioAssay AID492962 (National Center for Advancing Translational Sciences (NCATS), 2010).
Unmarked numbers belong to inactive results. Active and inactive are the calls of the source. How the calls were made is not given here.

test: Mouse Th1 T cell differentiation assay for inhibitors of ROR gamma transcriptional activity; conditions: mouse naive CD4 T cells, Th1 IFN-g flow cytometry; activity: at 30 µM, hits give high values unless noted; outcome: at 3 µM unless noted
Text: NIH Molecular Libraries Probe Production Network [MLPCN] NIH Chemical Genomics Center [NCGC] MLPCN Grant: R03 DA026211-01 Assay Provider: Dan Littman, New York University Keywords: NIH Roadmap, MLPCN, MLI, MLSMR, qHTS, NCGC, qHTS, nuclear hormone receptor, retinoic acid-related orphan receptor, ROR gamma Assay Overview: The retinoic acid-related orphan receptor (ROR) gamma is a transcription factor that has a central role in the differentiation of Th17 cells, a subset of T helper cells that secrete the inflammatory cytokines IL-17a, IL-17f, and IL-22. Th17 cells have been implicated in graft versus host disease, autoimmune disease and asthma. ROR gamma is induced in naive T helper cells in the presence of TGF-beta combined with IL-6, IL-21, or IL-23, and thereafter directs the expression of the Th17 lineage cytokines. To confirm the selectivity of ROR gamma inhibitors, compounds with strong inhibitory activities on Th17 cells were tested in a mouse Th1 T cell differentiation assay. T cells differentiate into Th1 cells in the presence of IL-12 and IL-2. […] Th1 differentiation was tracked by the induction of interferon gamma (IFN-g) expression as measured by an anti-IFN-g antibody using flow cytometry.
Assay Protocol Summary: Cells from lymph nodes and spleens derived from six to eight week old IL17a-GFP mice (Biocytogen LLC) were used for T cell purification. B220- cells were isolated on an autoMACS Pro with bead depletion of B220+ cells (Miltenyi). Naive CD4+ T cell were further purified as TCRb+CD8- DAPI- CD19- CD4+CD25- CD62L+CD44low/Int by cell sorting on a FACSAria (BD). Cells were cultivated in an incubator at 37 C and 5% CO2 in RPMI 1640 medium (Invitrogen) supplemented with 10% (vol/vol) heat-inactivated FBS (Hyclone), penicillin-streptomycin, 2 mM glutamine and 0.1 mM nonessential amino acids. Cells were seeded on day 0 at a density of 0.4E5 cells per ml in 96-well plates coated with anti-CD3e (5 ug/ml) and anti-CD28 (10 ug/ml). Cells were cultured for 4~5 days in Th1 [IL-12 (10 ng/ml), IL-2 (100 U/ml), anti-IL-4] condition. […]

| Compound | activity | outcome |
| --- | --- | --- |
| COc1cc(O)c(C(CC(=O)N2CCCC(C)C2)c2ccccc2OC)c(OC)c1 (stereo not drawn) | 46.1% |  |
| CC1CCCN(C(=O)CC(c2ccc3c(c2)OCO3)c2ccc3ccccc3c2O)C1 (stereo not drawn) | 32.5% [at 25 µM, hits give high values] |  |
| COc1cc(O)c(C(CC(=O)N2CC(C)CC(C)C2)c2ccc3c(c2)OCO3)c(OC)c1 (stereo not drawn) |  | inactive |
